{
  "source": "PubChem BioAssay (EPA / NIEHS)",
  "note": "Several values for one entry are separate records, joined by “and”; a condition that tells them apart may be missing. Equal values may be shown once. Activity calls are given as the source filed them. How the source made its calls: active means hit-call score of the fitted dose curve at least 0.9, where 1 is the maximum; inactive means score below 0.9.",
  "data": [
    {"read-out": "Intercellular Adhesion Molecule 1 (ICAM1), ICAM1 (gene 3383)", "test": "BSK_BE3C_ICAM1: BioMAP Diversity Plus: BE3C Assay for Intercellular Adhesion Molecule 1 (ICAM1) Biomarker Activity (AID 2284278);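 on outcome: cell-surface ICAM-1 protein level quantified by ELISA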", "details": "primary human bronchial epithelial cells", "method_in_brief": "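ELISA read-out of ICAM-1 on human lung bronchial epithelial primary cells, 24 h post-dosing; positive-direction curve fit, DMSO = baseline. SRB total-protein staining of parallel cultures flagged overt cytotoxicity.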", "values": [
      {"smiles": "O=C(O)C(F)(F)C(F)(F)C(F)(F)C(F)(F)C(F)(F)C(F)(F)C(F)F", "outcome": "inactive"},
      {"smiles": "C=CC(=O)OCC(F)(F)C(F)(F)C(F)(F)COC(=O)C=C", "AC50": "38.5 µM (active) and 35.5 µM (active)"},
      {"smiles": "COC(F)(C(F)F)C(F)(F)F", "note": "(stereo not drawn)", "outcome": "inactive"},
      {"smiles": "O=S(=O)(O)CCC(F)(F)C(F)(F)C(F)(F)C(F)(F)F", "outcome": "inactive"},
      {"smiles": "NC(=O)C(F)(F)C(F)(F)C(F)(F)C(F)F", "outcome": "inactive"},
      {"smiles": "CCN=C1C=CC(=C(c2ccc(N(CC)CC)cc2)c2ccc(N(CC)CC)cc2)c2ccccc21", "AC50": "3.19 µM (active) and 2.57 µM (active)"},
      {"smiles": "OCCCC(F)(F)C(F)(F)C(F)(F)C(F)(F)C(F)(F)C(F)(F)C(F)(F)C(F)(F)F", "AC50": "47 µM (active) and 47.6 µM (active)"},
      {"smiles": "FC(F)(F)C(F)(F)C(F)(F)C(F)(F)C(F)(F)C(F)(F)CC[Si](Cl)(Cl)Cl", "outcome": "inactive"},
      {"smiles": "OCC(O)CC(F)(F)C(F)(F)C(F)(F)C(F)(F)F", "note": "(stereo not drawn)", "outcome": "inactive"},
      {"smiles": "OCC(F)(F)C(F)(F)C(F)(F)C(F)(F)C(F)(F)C(F)(F)C(F)(F)C(F)(F)CO", "AC50": "44.7 µM (active) and 40.3 µM (active)"},
      {"smiles": "C=CC(=O)OCCC(F)(F)C(F)(F)C(F)(F)C(F)(F)F", "outcome": "inactive"},
      {"smiles": "FC(F)(F)C(F)(F)C(F)(F)CC1CO1", "note": "(stereo not drawn)", "outcome": "inactive"},
      {"smiles": "NC(=O)C(F)(F)C(F)(F)C(F)(F)C(F)(F)C(F)(F)C(F)(F)C(F)(F)F", "outcome": "inactive"},
      {"smiles": "NC(=O)C(F)(F)C(F)(F)C(F)(F)C(F)(F)C(N)=O", "outcome": "inactive"},
      {"smiles": "O=C(O)CCC(F)(F)C(F)(F)C(F)(F)C(F)(F)C(F)(F)C(F)(F)C(F)(F)F", "outcome": "inactive"},
      {"smiles": "OCC(F)(F)C(F)(F)C(F)(F)CO", "outcome": "inactive"},
      {"smiles": "NC(=O)C(F)(F)C(F)(F)C(F)(F)F", "outcome": "inactive"},
      {"smiles": "CN(C(=O)C(F)(F)C(F)(F)C(F)(F)F)[Si](C)(C)C", "outcome": "inactive"},
      {"smiles": "C[Si](Cl)(Cl)CCC(F)(F)C(F)(F)C(F)(F)C(F)(F)C(F)(F)C(F)(F)F", "outcome": "inactive"},
      {"smiles": "O=C(O)C(F)(F)C(F)(F)C(F)(F)OC(F)(F)F", "outcome": "inactive"},
      {"smiles": "NCC(F)(F)C(F)(F)C(F)(F)C(F)(F)C(F)(F)C(F)(F)C(F)(F)C(F)(F)F", "outcome": "inactive"},
      {"smiles": "CCOC(=O)CC(=O)C(F)(F)C(F)(F)F", "outcome": "inactive"},
      {"smiles": "O=S(=O)(OCC(F)(F)F)C(F)(F)C(F)(F)C(F)(F)C(F)(F)F", "outcome": "inactive"}
    ]}
  ]
}
